TROY NFkB inh: inhibitors of TROY-dependent NF-kB signaling; 360,000 compounds, 0.98% hits; Q293 LMP1-TROYcd NF-kB luciferase reporter, 4 h; inhibition, % at 10 µM;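 active means compounds whose plate-normalised and pattern-corrected inhibition of the luciferase reporter signal at the single screening dose is 50% or more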
TWEAK Fn14 block: TWEAK-Fn14 signaling inhibition; TWEAK-stimulated Fn14 reporter cells, luciferase luminescence, 8 h; inhibition, % at 10 µM; 360,000 compounds, 2% hits; in the data active means inhibition above about 50%
LGR2 inh: Drosophila LGR2 receptor signaling inhibition | HEK293 LGR2, CRE-luciferase, bursicon-stimulated, 4 h | inhibition, % at 9.99 µM | 380,000 compounds, 0.35% hits | AID 720647;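 active means drop in luminescence signal, shown as inhibition above about 50% in the replicate tests, limit read from the data, passing the limit was not always enough; inconclusive means probably only some replicates passing the limit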;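 further: agonist challenge used bursicon conditioned medium at about half maximal strength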
CF NFkB block: inhibitors of cystic fibrosis induced NF-kB. KKLEB NF-kB-GFP reporter, PAF-induced, GFP fluorescence overnight. inhibition, % at 5 µM. 360,000 compounds, 0.86% hits;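 active means at least 50% inhibition at 5 µM, scaled per plate between neutral and stimulator controls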;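 further: PAF is a Pseudomonas aeruginosa culture filtrate used as stimulus; plate controls were PAF-stimulated DMSO wells for no effect and unstimulated DMSO wells for full effect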
KKLEB tox: reduces viability of KKLEB cystic fibrosis airway cells | activity change (cytotoxicity), % at 5 µM | 360,000 compounds, 0.36% hits | KKLEB CF airway cells viability, ATPlite luminescence, overnight; stronger effect = lower value; cells stimulated with P. aeruginosa culture filtrate;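 active means corrected activity change at or below -50% at 5 µM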
EWS-Fli inh: blocks EWS/Fli oncoprotein-driven transcription | A673 NR0B1-luciferase reporter, viability-normalised | inhibition, % at 12.6 µM | 350,000 compounds, 0.67% hits;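 active means mean inhibition of at least 50% after viability correction, with every replicate also passing that limit; inconclusive means mean reaches 50% but only one of two replicates passes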;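 further: firefly luciferase signal divided by Alamar Blue viability fluorescence both relative to DMSO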
CF NFkB conf: CF NF-kB inhibition confirmation, single concentration; 1,300 compounds, 64% hits; inhibition, % at 5 µM; shares compounds with CF NFkB block; KKLEB CF airway cells, PAF-induced NF-kB-GFP fluorescence, overnight; in the data active means inhibition above about 40%;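 further: stimulus PAF is a Pseudomonas aeruginosa filtrate and not platelet activating factor; plate controls were DMSO wells with stimulus for no effect and unstimulated DMSO wells for full effect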
* = called active by the depositor; u = inconclusive; x = no result given. Rows were chosen to be rich in hits. Some 2.6% of all compounds tested hit in one or more screens of this group.

SMILES	TROY NFkB inh	TWEAK Fn14 block	LGR2 inh	CF NFkB block	KKLEB tox	EWS-Fli inh	CF NFkB conf
CC(C)(C)c1ccc(C(=O)O/N=C(\N)Cc2cccs2)cc1	-25.5	-153.1	-107.5	61.2*	-21.3	-65.1	17.8
O=S(=O)(Nc1nc2ccccc2nc1N1CCN(c2ccccc2F)CC1)c1ccc(Cl)cc1	43.6	-5.5	x	60.8*	-46.6	x	66.2*
CC(C)Cc1nc2oc3c(NCC4CCCO4)ncnc3c2c2c1CCC2 (stereo unspecified)	-1.8	54.1*	x	76.4*	-0.3	x	90.5*
O=C(Cc1ccccc1)N1CC(=O)N2[C@H](C1)[C@H](c1ccc(C#CCc3ccccc3)cc1)[C@@H]2CO	x	x	3.5	x	x	10.5	x
Nc1cccc2c1C(=O)N(C(=O)/C=C/c1cccc(Br)c1)C2=O	-15.6	53.5*	-6.9	56.2*	21.9	-1.3	-66.9
O=C1NN(c2ccccc2)C(=O)/C1=C/c1ccc(-c2ccc(Cl)c(C(=O)O)c2)o1	4.0	-8.7	-5.2	2.3	2.5	1.4	x
CCOc1ccc(NCc2cc3c(C(C)(C)C)nn(-c4ccccc4)c3[nH]c2=O)cc1	36.5	34.4	-31.8	55.4*	31.7	0.3	72.9*
CC(=O)Oc1ccccc1C(=O)Oc1ccc(/C=N/n2cnnc2)cc1	40.7	36.8	x	72.9*	-15.3	x	63.8*
Cc1csc(CNc2ncnc3ccc(-c4ccoc4)cc23)c1	53.7*	89.8*	u	71.4*	-19.7	3.9	83.1*
CCN1CCN(Cc2ccc(NC(=O)c3ccc(C)c(NC(=O)c4csc(-c5ccncc5)n4)c3)cc2C(F)(F)F)CC1	14.8	-58.9	18.4	70.8*	-8.5	4.8	45.9*
CC(C)CC1C(=O)N(Cc2cn(Cc3ccco3)nn2)CCS(=O)(=O)N1Cc1ccc(-c2ccc(Cl)cc2)cc1 (stereo unspecified)	0.2	6.4	3.4	64.6*	-23.1	25.4	41.3*
C=C1C[C@@]23CCC4[C@@](C)(CCC[C@@]4(C)C(=O)OC)C2CC[C@]1(OC(C)=O)C3 (stereo partly specified)	-4.4	-9.9	0.2	50.7*	-27.6	2.1	0.8
Cc1cccc(Nc2ncnc3ccc(Br)cc23)c1	26.2	62.1*	34.5	58.5*	-10.1	2.9	71.8*
CC(=O)Nc1ccc(/C=C/c2nc3ccccc3o2)cc1	-15.5	17.0	-0.8	-22.0	8.5	-16.9	x
CN(C)c1ccc(Nc2ncnc3ccc(Br)cc23)cc1	48.0	82.2*	11.0	73.1*	-9.5	-42.6	92.8*
O=C1OC(Nc2nc(-c3ccc(F)cc3)cs2)c2ccccc21 (stereo unspecified)	-9.5	58.9*	17.0	52.8*	-2.0	1.9	70.8*
C=C1C(=O)[C@@]23[C@H](O)C[C@@H]4C(C)(C)CC[C@H](O)[C@]4(C)[C@@H]2C[C@H](O)[C@@H]1[C@H]3O	10.1	59.8*	34.9	67.8*	20.4	0.9	55.9*
CC(=O)N1[C@@H]2c3ccc(-c4cccnc4)c(=O)n3C[C@@H]2[C@@H](CO)[C@@H]1C(=O)N1CCc2ccccc2C1	x	x	-12.6	x	x	1.7	x
O=C(c1ccccc1)N1CC(=O)N2[C@H](C1)[C@@H](c1ccc(C#CC3CC3)cc1)[C@@H]2CO	x	x	-3.7	x	x	-5.7	x
O=C(OCc1cccc(C(F)(F)F)c1)c1cc([N+](=O)[O-])ccc1N1CCOCC1	-7.0	-16.4	2.5	16.3	-8.2	9.8	x
O=C(CN1C(=O)NC2(CCCc3ccccc32)C1=O)c1ccc(F)c(F)c1 (stereo unspecified)	-2.5	11.9	-12.3	55.9*	-39.1	-3.8	11.0
CCOc1ccccc1N1CCN(c2nc3ccccc3nc2C(C#N)C(=O)OC)CC1 (stereo unspecified)	11.3	38.8	x	90.0*	-7.0	x	46.8*
Nc1nccc(-c2ccc(-n3cnc4ccccc43)cc2)n1	25.9	52.8*	-18.9	76.7*	-9.4	-50.5	80.2*
Nc1ncnc(Sc2ccc(Cl)cc2)c1[N+](=O)[O-]	-7.1	68.9*	x	64.0*	-13.4	27.8	61.8*
C[C@@H]1CN([C@H](C)CO)C(=O)c2cc(-c3cccc(F)c3)cnc2O[C@H]1CN(C)Cc1ccccc1	x	x	-8.8	x	x	9.1	x
SMILES	TROY NFkB inh	TWEAK Fn14 block	LGR2 inh	CF NFkB block	KKLEB tox	EWS-Fli inh	CF NFkB conf
Oc1ccccc1-c1nc2c3ccccc3c3ccccc3c2[nH]1	0.4	-4.3	-14.3	-10.1	9.0	16.7	x
Cc1ccc(S(=O)(=O)Nc2ccc3c(c2)C(=O)N([C@H](C)CO)C[C@@H](C)[C@@H](CN(C)S(=O)(=O)c2ccc(F)cc2)O3)cc1	x	x	15.1	x	x	-5.3	x
COc1ccc2[nH]c3c(c2c1)CCN1C(=O)C(CC(=O)NCCC2=CCCCC2)C[C@H](C(=O)N2CCCCC2)[C@@]31CCc1ccccc1 (stereo partly specified)	5.4	25.1	-4.9	55.6*	-48.9	-0.7	80.9*
C=CC(=O)Nc1cccc(Oc2ncnc3[nH]cc(-c4cnc5ccccc5c4)c23)c1	52.6*	65.4*	x	87.1*	-3.0	-8.4	79.2*
Cc1noc(C)c1NC(=O)Nc1ccc2c(c1)C(=O)N([C@H](C)CO)C[C@@H](C)[C@H](CN(C)C(=O)Nc1ccc(C(F)(F)F)cc1)OCCCC[C@H](C)O2	x	x	0.1	x	x	15.8	x
COc1ccc(C(C(=O)NCC2CCCO2)N(Cc2cccs2)C(=O)c2snc(C(N)=O)c2N)cc1 (stereo unspecified)	9.8	28.2	31.9	54.4*	-27.9	9.8	50.3*
CN(C)C(=O)c1cccc(-c2ccccc2[C@@H]2[C@@H](C#N)N(C(=O)C3CCCC3)[C@H]2CO)c1	x	x	-13.3	x	x	3.0	x
COCCCN=C1NN=C(c2cc(C)n(Cc3ccccc3Cl)c2C)CS1	-2.8	2.8	-10.7	53.5*	-13.5	45.9	60.4*
Cc1ccc(CNc2ncnc3ccc(-c4ccoc4C)cc23)o1	-4.9	64.9*	7.7	73.5*	-5.0	-10.4	96.9*
O=C(Nc1cccc(-c2cnc3ccccc3n2)c1)c1cccc(NC(=O)c2ccco2)c1	14.1	55.5*	x	66.8*	-10.0	x	108.2*
O=C(O)c1ccccc1Nc1cc(Cl)c2nonc2c1[N+](=O)[O-]	20.8	-7.0	-20.4	-11.9	1.0	-8.5	x
O=C(Nc1ccc2c(c1)OCO2)C1CC(=O)N(c2ccccc2)C1 (stereo unspecified)	2.9	-3.4	9.0	-16.2	-8.7	7.0	x
Nc1cccc2c1C(=O)N(C(=O)/C=C/c1cccc(F)c1)C2=O	0.2	70.3*	-6.7	52.2*	-9.3	13.9	-10.6
c1cncc(CNc2ncnc3ccc(-c4ccc5c(c4)OCO5)cc23)c1	11.6	3.8	-3.9	36.0	-1.6	-10.6	28.6
CCCNC(=O)Nc1ccc2c(c1)OC[C@@H](C)N(C(=O)C1CCC1)C[C@@H](C)[C@@H](OC)CN(C)C2=O	x	x	-15.2	x	x	-8.1	x
CCN(CC)CCCNc1nc(-c2ccccc2)nc2ccccc12	-7.8	-14.0	x	-13.6	5.1	x	x
O=C(NC(=S)Nc1cccc2[nH]ncc12)c1ccccc1	-7.5	44.9	-43.6	62.0*	8.6	-46.0	20.8
O=C(Nc1ccc(Cl)c(Cl)c1)Nc1ccon1	-3.5	29.9	-0.4	53.7*	-11.9	x	40.4*
N#CC1C=Cc2ccccc2N1C(=O)c1ccccc1 (stereo unspecified)	-11.7	6.5	4.2	-15.1	12.6	8.6	x

Source: PubChem
